{"source": "PubChem BioAssay AID624391", "about": "(National Center for Advancing Translational Sciences (NCATS), 2012)", "note": "Calls of active or inactive are those of the source. Calls follow the shape of the dose curve; as a rule, active = well fitted curve in the direction sought with a large enough effect; inactive = no such curve, though single readings can be large or run the other way."}
{"biological_target": "Pyruvate kinase PKM (Homo sapiens) (UniProt P14618)", "sequence (P14618 whole entry, looked up, canonical isoform)": "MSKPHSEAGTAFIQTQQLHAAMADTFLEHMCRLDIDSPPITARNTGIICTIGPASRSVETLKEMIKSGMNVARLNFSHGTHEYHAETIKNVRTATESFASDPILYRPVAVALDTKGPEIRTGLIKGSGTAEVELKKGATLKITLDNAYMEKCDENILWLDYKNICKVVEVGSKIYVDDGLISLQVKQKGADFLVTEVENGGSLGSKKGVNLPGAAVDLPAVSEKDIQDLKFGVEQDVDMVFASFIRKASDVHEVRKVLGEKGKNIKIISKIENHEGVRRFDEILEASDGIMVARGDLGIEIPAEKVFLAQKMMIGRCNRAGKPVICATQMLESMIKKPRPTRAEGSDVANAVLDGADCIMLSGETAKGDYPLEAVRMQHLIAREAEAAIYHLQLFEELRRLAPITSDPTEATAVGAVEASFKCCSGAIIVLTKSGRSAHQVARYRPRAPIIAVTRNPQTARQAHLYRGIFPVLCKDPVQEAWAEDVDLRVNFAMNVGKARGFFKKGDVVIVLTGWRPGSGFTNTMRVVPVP", "experiment": "qHTS for Activators of Human Muscle Isoform 2 Pyruvate Kinase: Extended Characterization for Probe 2", "settings": "purified hPK-M2, Kinase-Glo ATP luminescence, 1 h", "description": "Human pyruvate kinase muscle 2 (hPK-M2) enzyme was supplied as a highly purified (>95% pure) preparation from Harvard Medical School and assayed for its ability to generate ATP from ADP using phosphoenolpyruvate (PEP) as a substrate. ATP generation was detected in a coupled reaction by luciferase-mediated luminescence, an ATP-dependent process. […] The enzyme was assayed at an intermediate level of activity to screen for both inhibitors and activators. NIH Chemical Genomics Center [NCGC] NIH Molecular Libraries Probe Centers Network [MLPCN] MLPCN Grant: MH085679 Assay Submitter (PI): Matthew G. Vander Heiden, Harvard Medical School\nThree uL of substrate mix (at r.t.) in assay buffer (50 mM Imidazole pH7.2, 50 mM KCl, 7 mM MgCl2, 0.01% Tween 20, 0.05% BSA) was dispensed into white solid bottom 1,536 well microtiter plates so that the final concentrations of substrates in the assay were 0.1 mM ADP and 0.5 mM PEP. 23 nL of compound were delivered by a pin tool and 1 uL of enzyme mix (final concentration of 0.1 nM) in assay buffer (4 degree Celsius) was added. Plates were incubated at room temperature for 1 hour. Two uL of detection mix (Kinase-Glo, Promega; at 4 degree Celsius protected from light) was added and luminescence read by a ViewLux (Perkin Elmer) at 1 second exposure/plate. Data were normalized to the uninhibited (column 3) and AC100 inhibition (no enzyme in column 2). To monitor activation, the first column contained a titration of the activator, NCGC00031955-03 (16-point 1:2 dilutions in duplicate starting at 57 uM) and the first 16 rows of column 4 contained 57 uM of NCGC00031955-03."}
{"smiles": "Cc1ccc(NS(=O)(=O)c2ccc3c(c2)CCC(=O)N3)cc1C", "Potency": "163 nM (active)"}
{"smiles": "COc1cccc(Cn2ncc3c4sc(S(C)=O)cc4n(C)c3c2=O)c1", "note": "(stereo not drawn)", "Potency": "73 nM (active)"}
{"smiles": "O=S(=O)(c1ccc2c(c1)OCCO2)N1CCN(S(=O)(=O)c2c(F)cccc2F)CC1", "Potency": "81.9 nM (active)"}
